In PubChem BioAssay (EPA / NIEHS):
Values joined by “and” are separate entries in the source; they are usually repeats but may differ in a detail not shown here. Equal values may be shown once. Inconclusive results are not listed. The source holds several records for some structures; these can differ, active in one and inactive in another. Active and inactive are the calls of the source. The calls were made as follows: active = hit-call score of the fitted dose curve at least 0.9, where 1 is the maximum; inconclusive = response in the unintended direction; inactive = score below 0.9.

Experiments:
[1] = molecular target: chicken Estrogen Receptor (ERa), ESR1 (gene 396099) (UniProt P06212); assay: ATG_chERa_XSP2: Attagene TRANS-FACTORIAL Multi-Species (XSP2) HepG2 Assay for chicken Estrogen Receptor (ERa) (AID 2283817);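 also: actives raise reporter signal above DMSO so AC50 reflects ER activation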
Sequence of chicken Estrogen Receptor (ERa), ESR1 (gene 396099) (P06212 whole entry, looked up, the tested form may be a part): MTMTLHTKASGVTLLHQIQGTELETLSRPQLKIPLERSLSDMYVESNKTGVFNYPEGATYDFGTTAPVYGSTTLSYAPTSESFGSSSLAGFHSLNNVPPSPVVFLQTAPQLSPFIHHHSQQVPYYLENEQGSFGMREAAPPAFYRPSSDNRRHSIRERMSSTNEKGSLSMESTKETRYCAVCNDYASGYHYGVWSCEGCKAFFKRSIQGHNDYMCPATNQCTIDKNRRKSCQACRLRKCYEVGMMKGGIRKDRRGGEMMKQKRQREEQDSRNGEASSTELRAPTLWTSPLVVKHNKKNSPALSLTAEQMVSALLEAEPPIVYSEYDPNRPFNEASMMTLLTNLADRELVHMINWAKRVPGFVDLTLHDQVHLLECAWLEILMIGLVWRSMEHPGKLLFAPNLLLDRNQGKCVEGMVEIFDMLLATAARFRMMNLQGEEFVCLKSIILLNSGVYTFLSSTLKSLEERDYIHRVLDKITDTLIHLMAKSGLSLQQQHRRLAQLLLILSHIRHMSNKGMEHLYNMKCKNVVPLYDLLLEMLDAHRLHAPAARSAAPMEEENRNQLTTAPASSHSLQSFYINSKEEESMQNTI
Outline: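 Reporter mRNA induction read by RT-PCR, fluorescent labelling and capillary electrophoresis after 24 h exposure; positive-direction fit against DMSO baseline. HepG2 cells transfected with multiplexed GAL4-UAS units including chicken ERa chimera; medium contained 3 nM 6-alpha-fluorotestosterone plus 1.5 nM norgestrel.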

[2] = tested on: frog Estrogen Receptor (ER), gene 398734; assay: ATG_frER1_XSP2: Attagene TRANS-FACTORIAL Multi-Species (XSP2) HepG2 Assay for frog Estrogen Receptor (ER) (AID 2283821);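 also: hits raise reporter mRNA above DMSO baseline so potency means agonist or activator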
Outline: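 HepG2 cells transiently transfected with multiplexed GAL4-UAS reporter units expressing chimeric NR-Gal4 proteins (TRANS format) were dosed for 24 h. Reporter mRNA was quantified by RT-PCR, FAM primer extension, HpaI digestion and capillary electrophoresis; gain of signal relative to DMSO.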

[3] = ATG_M_19_XSP2: Attagene TRANS-FACTORIAL Multi-Species (XSP2) HepG2 Assay for M32 Transcription Factor (Internal Marker) (AID 2283822)
Outline: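 Internal background marker in a multi-species nuclear receptor TRANS panel: transfected HepG2 cells exposed 24 h, with 3 nM 6-alpha-fluorotestosterone and 1.5 nM norgestrel present. Readout is RT-PCR of reporter transcripts resolved by capillary electrophoresis, gain-of-signal versus DMSO.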

[4] = tested on: zebrafish Estrogen Receptor (ER2b), gene 317733; assay: ATG_zfER2b_XSP2: Attagene TRANS-FACTORIAL Multi-Species (XSP2) HepG2 Assay for zebrafish Estrogen Receptor (ER2b) (AID 2283823);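 also: fitted upward as reporter gain over DMSO so potency reflects activation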
Outline: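 Transfect HepG2 with GAL4-UAS reporter constructs; dose chemicals, 24 h; isolate RNA, RT-PCR, FAM-label, HpaI digest; capillary electrophoresis. Gain-of-signal vs DMSO.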

[5] = tested on: zebrafish Androgen Receptor (AR), gene 100005148; assay: ATG_zfAR_XSP2: Attagene TRANS-FACTORIAL Multi-Species (XSP2) HepG2 Assay for zebrafish Androgen Receptor (AR) (AID 2283825);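 also: hits raise reporter mRNA above DMSO so AC50 reflects agonist-type gain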
Outline: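 After 24 h compound exposure in medium with 3 nM 6-alpha-fluorotestosterone plus 1.5 nM norgestrel, HepG2 cells carrying zebrafish AR–GAL4 reporter constructs were assessed for reporter mRNA gain by RT-PCR and capillary electrophoresis.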

[6] = ATG_M_32_XSP2: Attagene TRANS-FACTORIAL Multi-Species (XSP2) HepG2 Assay for M19 Transcription Factor (Internal Marker) (AID 2283826)
Method: ATG_XSP2_multi-species_TRANS is a cell-based, multiplexed assay created by modifying the existing Attagene TRANS-FACTORIAL system to include a panel of nuclear receptors from some or all the following species: human (Homo sapiens), mouse (Mus musculus), frog (Xenopus laevis), zebrafish (Danio rerio), chicken (Gallus gallus), and turtle (Chrysemys picta). The ECOTOX-FACTORIAL format uses HepG2, a human liver cell line, with measurements taken at 24 hours after chemical dosing in a 24-well plate. Xsp2 included 3 nM 6-alpha-fluorotestosterone and 1.5 nM norgestrel to stimulate the androgen receptor.ATG_M_32_XSP2 is one of 29 assay components measured or calculated from the ATG_XSP2_multi-species_TRANS assay. It is designed to make measurements of mRNA induction, a form of inducible reporter, as detected with fluorescence intensity signals by Reverse transcription polymerase chain reaction (RT-PCR) and Capillary electrophoresis technology.This assay endpoint, ATG_M_32_XSP2, was analyzed in the positive analysis fitting direction relative to DMSO as the negative control and baseline of activity. Using a type of inducible reporter, measures of mRNA for gain-of-signal activity can be used to understand the background control at the transcription factor-level as they relate to the gene. Furthermore, this assay endpoint can be referred to as a secondary readout, because this assay has produced multiple assay endpoints where this one serves a background control function. To generalize the intended target to other relatable targets, this assay endpoint is annotated to the background measurement intended target family, where the subfamily is internal marker.
Human liver HepG2 cells are transiently transfected with multiple reporter transcription units (MRTUs) in 6-well plates using FuGene 6 reagent (Roche; 3 ml FuGene/1 mg DNA). The MRTU constructs are regulated by a cis-regulating element (promoter). […] A major difference between the CIS and TRANS system is that in CIS activities of endogenous TFs are measured, whereas the TRANS assay evaluates changes in activities of exogenous, chimeric NR-Gal4 proteins. […] At the end of 24 hour incubation, total RNA was isolated using TriZol reagent (Invitrogen). The isolated RNA is then reverse-transcribed using oligo(dT) primer and Mo-MLV reverse transcriptase (Invitrogen) with DNAse I (Ambion) treatment for 30 min. The one-tenth of the produced cDNA was amplified by PCR using Taq DNA polymerase (Invitrogen) and two reporter sequence-specific primers. The PCR products were fluorescently labeled by primer extension with 6-arboxyfluorescein (6-FAM) 5'-labeled reporter sequence-specific primer (2 min at 95 C, 20 s at 68 C and 10 min at 72 C) and these products were digested with 5U of HpaI (New England Biolabs) for 2h at 37 C. The fragments were purified using Qiaquick PCR columns (Qiagen), analyzed on an ABI 3130xL genetic analyzer (Applied Biosystems) with peak positions identified by using a set of X-rhodamine (ROX)-labeled MapMarker1000 molecular weight standards (BioVentures). The raw capillary electrophoresis data was processed using Attagraph software (Attagene).

[7] = molecular target: Estrogen receptor (Homo sapiens) (UniProt P03372); assay: ATG_hERa_XSP2: Attagene TRANS-FACTORIAL Multi-Species (XSP2) HepG2 Assay for human Estrogen Receptor (ERa) (AID 2283827)
Sequence of Estrogen receptor (Homo sapiens) (P03372 whole entry, looked up, the tested form may be a part): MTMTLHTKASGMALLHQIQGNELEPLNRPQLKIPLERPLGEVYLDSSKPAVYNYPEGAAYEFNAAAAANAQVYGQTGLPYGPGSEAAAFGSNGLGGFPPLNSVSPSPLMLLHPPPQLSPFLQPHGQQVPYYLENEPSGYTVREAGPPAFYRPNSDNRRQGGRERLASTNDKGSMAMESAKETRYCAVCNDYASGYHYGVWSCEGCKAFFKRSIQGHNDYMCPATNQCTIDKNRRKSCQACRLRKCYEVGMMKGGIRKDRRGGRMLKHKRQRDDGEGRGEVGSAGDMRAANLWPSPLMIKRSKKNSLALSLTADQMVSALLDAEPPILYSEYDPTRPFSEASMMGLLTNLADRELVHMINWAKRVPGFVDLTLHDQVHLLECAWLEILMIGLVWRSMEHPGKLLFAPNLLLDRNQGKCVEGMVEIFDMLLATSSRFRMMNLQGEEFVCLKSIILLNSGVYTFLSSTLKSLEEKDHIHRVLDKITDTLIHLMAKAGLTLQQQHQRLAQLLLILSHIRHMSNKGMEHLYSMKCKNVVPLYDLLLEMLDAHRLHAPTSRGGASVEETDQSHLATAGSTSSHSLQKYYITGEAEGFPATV
Outline: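 Trans-activation of exogenous human ERa-Gal4 chimera read in HepG2 as reporter transcript after 24 h exposure; medium included 3 nM 6-alpha-fluorotestosterone and 1.5 nM norgestrel. Quantified by RT-PCR with capillary electrophoresis, positive-direction fitting against DMSO.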

[8] = tested on: frog Estrogen Receptor (ER2), gene 100174814; assay: ATG_frER2_XSP2: Attagene TRANS-FACTORIAL Multi-Species (XSP2) HepG2 Assay for frog Estrogen Receptor (ER2) (AID 2283828)
Outline: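 Read-out: reporter transcript levels by RT-PCR with 6-FAM primer extension, HpaI digestion and capillary electrophoresis, scored as induction over DMSO control. Transfected HepG2 carrying Xenopus ER2–GAL4 chimera; compounds incubated 24 h.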

[9] = molecular target: Peroxisome proliferator-activated receptor gamma (Homo sapiens) (UniProt P37231); assay: ATG_hPPARg_XSP2: Attagene TRANS-FACTORIAL Multi-Species (XSP2) HepG2 Assay for human Peroxisome Proliferator-activated Receptor gamma (PPARg) (AID 2283829);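 also: actives raise reporter mRNA above DMSO so AC50 reflects PPARg activation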
Sequence of Peroxisome proliferator-activated receptor gamma (Homo sapiens) (P37231 whole entry, looked up, the tested form may be a part): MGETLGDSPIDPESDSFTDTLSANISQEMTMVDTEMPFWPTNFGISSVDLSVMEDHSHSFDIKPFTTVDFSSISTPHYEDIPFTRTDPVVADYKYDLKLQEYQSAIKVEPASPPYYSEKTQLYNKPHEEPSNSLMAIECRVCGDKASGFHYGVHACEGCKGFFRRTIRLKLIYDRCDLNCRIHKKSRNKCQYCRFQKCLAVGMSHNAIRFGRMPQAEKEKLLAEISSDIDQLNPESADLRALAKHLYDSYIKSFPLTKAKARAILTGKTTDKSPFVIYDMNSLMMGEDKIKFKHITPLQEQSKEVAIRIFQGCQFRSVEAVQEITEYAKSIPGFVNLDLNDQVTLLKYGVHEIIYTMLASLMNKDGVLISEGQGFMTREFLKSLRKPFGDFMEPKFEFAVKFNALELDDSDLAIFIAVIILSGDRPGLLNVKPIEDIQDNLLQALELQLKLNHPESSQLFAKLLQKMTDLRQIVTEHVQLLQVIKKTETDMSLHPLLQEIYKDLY
Outline: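 Transient MRTU transfection, HepG2; TRANS format (exogenous NR-Gal4 chimeras). 24 h chemical exposure with 3 nM 6-alpha-fluorotestosterone and 1.5 nM norgestrel present. Readout: reporter mRNA via RT-PCR/CE fluorescence, up-direction vs DMSO.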

[10] = tested on: chicken Androgen Receptor (AR), gene 422165; assay: ATG_chAR_XSP2: Attagene TRANS-FACTORIAL Multi-Species (XSP2) HepG2 Assay for chicken Androgen Receptor (AR) (AID 2283819);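 also: hits raise reporter mRNA above DMSO so potency is for activation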
Outline: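 Readout is reporter mRNA induction via RT-PCR/capillary electrophoresis after 24 h chemical exposure, positive direction relative to DMSO. Transiently transfected HepG2 express chimeric chicken AR–GAL4; AR stimulated by 3 nM 6-alpha-fluorotestosterone and 1.5 nM norgestrel.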

Measured: AC50

CC(C)NC(=O)N1CC(=O)N(c2cc(Cl)cc(Cl)c2)C1=O
active: [7] 6.97 µM | [9] 33.2 µM
not listed: [10]
inactive: all other assays above

COP(=S)(OC)SCn1nnc2ccccc2c1=O
inactive: [1] | [4] | [7] | [8]
active: [1] 21.7 µM | [2] 29.1 µM and 5.67 µM | [4] 132 µM | [7] 24.7 µM | [9] 93.7 µM and 23.2 µM

Cc1c(COC(=O)[C@@H]2[C@H](/C=C(\Cl)C(F)(F)F)C2(C)C)cccc1-c1ccccc1
inactive: [3] | [5] | [9]
active: [1] 30.5 µM | [2] 49.3 µM | [4] 100 µM | [7] 26.1 µM | [8] 100 µM

CC1(C)CCC(=Cc2ccc(Cl)cc2)C1(O)Cn1cncn1 (stereo unspecified)
active: [1] 27.6 µM | [4] 115 µM | [7] 13.4 µM | [8] 63 µM
inactive: [2] | [3] | [6] | [9]

CSC(=O)c1c(C(F)F)nc(C(F)(F)F)c(C(=O)SC)c1CC(C)C
active: [4] 15.7 µM | [7] 3.05 µM | [8] 5.69 µM | [9] 6.53 µM
not listed: [5]
inactive: all other assays above

N#Cc1c[nH]cc1-c1cccc2c1OC(F)(F)O2
active: [1] 1.68 µM and 2.04 µM | [2] 4.14 µM | [4] 23.2 µM and 17.5 µM | [7] 1.51 µM | [8] 1.22 µM and 859 nM | [9] 14 µM and 21.7 µM
inactive: [2]

COP(=S)(OC)Oc1ccc([N+](=O)[O-])c(C)c1
active: [1] 38.3 µM | [2] 50.4 µM | [4] 54.5 µM | [7] 32.5 µM | [8] 85.1 µM | [9] 55.8 µM

CC1(C)C(C=C(Cl)Cl)C1C(=O)OC(C#N)c1cccc(Oc2ccccc2)c1 (stereo unspecified)
inactive: [6]
active: [1] 22.8 µM | [2] 21.1 µM | [4] 100 µM | [7] 17.5 µM | [8] 63.6 µM | [9] 14.2 µM

CCN(CC)C(=O)C(C)Oc1cccc2ccccc12 (stereo unspecified)
active: [1] 7.35 µM | [4] 65.7 µM | [7] 7.99 µM | [8] 25.5 µM | [9] 39.8 µM
inactive: [2] | [6]

C=C(C)CN(CC)c1c([N+](=O)[O-])cc(C(F)(F)F)cc1[N+](=O)[O-]
active: [1] 11 µM and 28.2 µM | [2] 6.84 µM and 32.4 µM | [4] 33.3 µM and 38 µM | [7] 7.36 µM and 44.2 µM | [8] 10.5 µM and 7.61 µM | [9] 41 µM and 23 µM
